Assay [1] in a line: compounds binding Alexa647 anti-His antibody – biochemical, small-molecule microarray, 635 nm fluorescence, artefact control for SMM control protein annotation, primary screen (AID 1128).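 Further: score merges feature fluorescence with signal-to-noise for each printed compound spot.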 Particulars: higher = more signal.
The test system of assay [2] is Human papillomavirus type 1a E7 protein (residues 1-88). Put plainly: HPV1a E7 small-molecule binders, primary screen, biochemical, small-molecule microarray, residues 1-88, 635 nm (AID 1129). The settings on record: small-molecule microarray binding, fluorescence 635 nm; higher = more signal.
Assay [3] addresses Focal adhesion kinase 1 (Homo sapiens) (UniProt Q05397). The experiment in a line: PTK2 protein binding on printed compound slides – biochemical, small-molecule microarray, 635/667 nm fluorescence, BSA, DTT, primary screen (AID 1130).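 Further: composite of spot emission at 667 nm and signal to noise over triplicate slides.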 Particulars: 635 nm fluorescence, higher = more signal.
Assay [4] deals with Fibrinogen (Alexa647-labelled). Put plainly: Alexa647-fibrinogen binding to printed small molecules – biochemical, small-molecule microarray, 635/667 nm fluorescence, artefact control for SMM control-protein annotation, profiling panel (AID 1131).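 Further: z-score merges 667 nm fluorescence with per-spot signal-to-noise over triplicate slides.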 The settings on record: fibrinogen-A647 binding fluorescence, higher = more signal.
Assay [5] addresses Follistatin (Homo sapiens) (UniProt P19883). Put plainly: FST protein binding to printed compounds – biochemical, small-molecule microarray, 635/667 nm fluorescence, primary screen (AID 1132). The settings on record: 635 nm fluorescence, higher = more signal.
For assay [6], the target named is Fibroblast growth factor 2 (Homo sapiens) (UniProt P09038). The experiment in a line: basic fibroblast growth factor binding to printed compounds – biochemical, small-molecule microarray, 635/667 nm fluorescence, primary screen (AID 1133). The settings on record: FGF2, fluorescence 635/667, higher = more signal.
Fibroblast growth factor 2 (Homo sapiens), sequence (P09038 whole entry, looked up): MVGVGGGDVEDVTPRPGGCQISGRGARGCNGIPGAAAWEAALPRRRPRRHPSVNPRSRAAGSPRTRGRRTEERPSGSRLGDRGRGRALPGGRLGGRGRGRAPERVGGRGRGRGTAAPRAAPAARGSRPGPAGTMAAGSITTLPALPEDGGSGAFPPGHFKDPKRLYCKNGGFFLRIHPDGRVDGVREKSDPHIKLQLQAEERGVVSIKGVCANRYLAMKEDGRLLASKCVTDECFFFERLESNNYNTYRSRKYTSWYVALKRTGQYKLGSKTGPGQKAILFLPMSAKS
Assay [7] can be described thus: JC-1 mitochondrial potential readout, lung cancer cells – cell-based, A549, JC-1 fluorescence, basal, 24 h, 100 nL, profiling panel (AID 1138).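 Further: A549 lung adenocarcinoma cells under basal conditions with no added stimulus; test concentration not given here.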 Particulars: higher = more signal.
Assay [8] concerns Lefty1. The experiment in a line: Lefty1 protein binding to printed compounds – biochemical, small-molecule microarray, 635/667 nm fluorescence, primary screen (AID 1139). Particulars: fluorescence 635/667, higher = more signal.
Assay [9] deals with wheat germ agglutinin (Triticum aestivum), Alexa647-labelled. Put plainly: Alexa647-WGA lectin binding to printed small molecules – biochemical, small-molecule microarray, 635/667 nm fluorescence, artefact control for SMM control-protein annotation, profiling panel (AID 1140).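 Further: score merges 667 nm feature emission with signal to noise over triplicate slides.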 Particulars: WGA-A647 binding, 635 nm fluorescence, higher = more signal.
The target in assay [10] is Luciferin 4-monooxygenase (Photinus pyralis) (UniProt P08659). The experiment in a line: inhibition of purified Photinus pyralis luciferase – biochemical, luminescence, purified enzyme, 2006 set, primary screen (AID 1141).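 Further: cell-free assay with purified firefly luciferase at 100 ng per well in PBS; test concentration not given here.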 The settings on record: purified firefly luciferase, SteadyGlo luminescence, 30 min; higher = more signal, called active from +8 up or from −8 down.
Luciferin 4-monooxygenase (Photinus pyralis), sequence (P08659 whole entry, looked up): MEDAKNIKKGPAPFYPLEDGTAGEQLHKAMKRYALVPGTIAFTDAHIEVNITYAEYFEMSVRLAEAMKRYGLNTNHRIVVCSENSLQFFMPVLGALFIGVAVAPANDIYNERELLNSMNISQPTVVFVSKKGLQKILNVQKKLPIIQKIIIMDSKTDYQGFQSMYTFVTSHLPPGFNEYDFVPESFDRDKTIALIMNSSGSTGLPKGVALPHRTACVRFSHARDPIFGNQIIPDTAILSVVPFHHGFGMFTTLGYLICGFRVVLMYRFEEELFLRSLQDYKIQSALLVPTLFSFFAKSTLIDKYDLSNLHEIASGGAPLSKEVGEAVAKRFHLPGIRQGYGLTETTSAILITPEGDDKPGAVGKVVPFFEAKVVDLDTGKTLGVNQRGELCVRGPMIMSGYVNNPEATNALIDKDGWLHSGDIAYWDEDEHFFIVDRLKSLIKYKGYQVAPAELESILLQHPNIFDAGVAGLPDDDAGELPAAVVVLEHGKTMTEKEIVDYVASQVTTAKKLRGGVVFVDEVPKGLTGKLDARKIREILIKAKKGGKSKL
Assay [11] has as its system Wnt5a (protein binding on small-molecule microarray). The experiment in a line: small molecules binding Wnt5a protein – biophysical, small-molecule microarray, 635/667 nm fluorescence, primary screen (AID 1142).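 Further: fluorescence read at 667 nm with signal to noise per printed feature.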 Particulars: 635 nm fluorescence, higher = more signal.
Assay [12] can be described thus: ATP-based viability of Huh7 replicon cells – cell-based, CellTiter-Glo luminescence, basal, 48 h, cytotoxicity control for HCV replication inhibitor project, primary screen (AID 1143).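 Further: Huh7 hepatoma cells carrying a hepatitis C replication reporter with no stimulus; test concentration not given here.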 Particulars: higher = more signal, called active from +8 up or from −8 down.
A short description of assay [13]: Pseudomonas biofilm growth suppression – PAO1 strain, BacTiter-Glo luminescence, LB-PBS, primary screen (AID 1144). Particulars: P. aeruginosa PAO1 biofilm, 12 h, higher = more signal.
Assay [14] can be described thus: basal CRE-LacZ reporter activity in PC12 – cell-based, unstimulated, primary screen (AID 1145). Particulars: no forskolin, luminescence, 4.5 h, higher = more signal, called active from +8 up or from −8 down.
A short description of assay [15]: forskolin-driven CRE-LacZ activity in PC12 – cell-based, CRE-LacZ reporter, forskolin-stimulated, primary screen (AID 1146).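 Further: PC12 cells with 6xCRE LacZ reporter stimulated by forskolin 10 µM; beta-galactosidase reporter signal reflecting CREB driven transcription.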 The settings on record: luminescence, 4.5 h, higher = more signal, called active from +8 up or from −8 down.
For assay [16], the target named is Streptavidin (Streptomyces avidinii) (UniProt P22629). Put plainly: compounds binding control protein streptavidin – biophysical, small-molecule microarray, 635/667 nm fluorescence, artefact control for SMM compound annotation, primary screen (AID 1147).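 Further: signal reflects streptavidin binding to arrayed compounds as a control protein.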 Particulars: higher = more signal.
Streptavidin (Streptomyces avidinii), sequence (P22629 whole entry, looked up): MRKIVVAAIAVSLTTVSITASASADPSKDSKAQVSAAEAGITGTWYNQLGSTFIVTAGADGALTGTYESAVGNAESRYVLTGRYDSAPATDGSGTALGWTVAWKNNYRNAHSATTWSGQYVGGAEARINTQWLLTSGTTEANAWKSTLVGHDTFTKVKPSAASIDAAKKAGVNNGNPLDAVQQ
Assay [17] can be described thus: probe aInhba binding on compound microarray – biochemical, small-molecule microarray, 635/667 nm fluorescence, primary screen (AID 1148).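 Further: score merges 667nm spot fluorescence with signal-to-noise for antibody binding to printed compounds.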 The settings on record: higher = more signal.
The target of assay [18] is Torsin-1A (Homo sapiens) (UniProt O14656). The experiment in a line: TOR1A wild-type binding on microarray – cell lysate, small-molecule microarray, lysate, 635/667 nm, primary screen (AID 1149). Particulars: COS7 hTOR1A-WT lysate, 635 nm fluorescence, higher = more signal.
Torsin-1A (Homo sapiens), sequence (O14656 whole entry, looked up): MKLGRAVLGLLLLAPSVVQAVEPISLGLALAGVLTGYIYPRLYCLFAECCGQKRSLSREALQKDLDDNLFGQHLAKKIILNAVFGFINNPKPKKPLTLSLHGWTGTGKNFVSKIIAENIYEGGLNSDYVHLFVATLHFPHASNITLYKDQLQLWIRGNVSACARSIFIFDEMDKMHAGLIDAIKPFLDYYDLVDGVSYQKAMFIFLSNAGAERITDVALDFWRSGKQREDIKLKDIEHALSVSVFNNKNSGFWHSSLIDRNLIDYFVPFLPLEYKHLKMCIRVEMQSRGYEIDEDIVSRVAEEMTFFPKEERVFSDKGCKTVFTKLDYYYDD
The target is the same in assay [19]. Put plainly: torsin A mutant lysate binding on microarrays – cell lysate, small-molecule microarray, COS7 lysate, 635/667 nm fluorescence, primary screen (AID 1150).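 Further: score pools 667 nm emission and signal to noise measuring lysate protein binding.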 Particulars: COS7 hTOR1A mutant lysate, 635 nm fluorescence, higher = more signal.
For assay [20], the system named is Sonic hedgehog protein (Shh). Put plainly: Sonic hedgehog microarray binding compounds – biochemical, small-molecule microarray, 635/667 nm fluorescence, primary screen (AID 1151).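 Further: Shh protein binding to compounds spotted on small-molecule microarray slides; score combines spot fluorescence intensity with signal-to-noise across triplicate slides.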 The settings on record: 635 nm fluorescence, higher = more signal.

This is an account of results in PubChem BioAssay.

Activity calls are given as the source filed them. Unless noted, how the calls were made is not given here.

Focal adhesion kinase 1 (Homo sapiens), sequence (Q05397 whole entry, looked up): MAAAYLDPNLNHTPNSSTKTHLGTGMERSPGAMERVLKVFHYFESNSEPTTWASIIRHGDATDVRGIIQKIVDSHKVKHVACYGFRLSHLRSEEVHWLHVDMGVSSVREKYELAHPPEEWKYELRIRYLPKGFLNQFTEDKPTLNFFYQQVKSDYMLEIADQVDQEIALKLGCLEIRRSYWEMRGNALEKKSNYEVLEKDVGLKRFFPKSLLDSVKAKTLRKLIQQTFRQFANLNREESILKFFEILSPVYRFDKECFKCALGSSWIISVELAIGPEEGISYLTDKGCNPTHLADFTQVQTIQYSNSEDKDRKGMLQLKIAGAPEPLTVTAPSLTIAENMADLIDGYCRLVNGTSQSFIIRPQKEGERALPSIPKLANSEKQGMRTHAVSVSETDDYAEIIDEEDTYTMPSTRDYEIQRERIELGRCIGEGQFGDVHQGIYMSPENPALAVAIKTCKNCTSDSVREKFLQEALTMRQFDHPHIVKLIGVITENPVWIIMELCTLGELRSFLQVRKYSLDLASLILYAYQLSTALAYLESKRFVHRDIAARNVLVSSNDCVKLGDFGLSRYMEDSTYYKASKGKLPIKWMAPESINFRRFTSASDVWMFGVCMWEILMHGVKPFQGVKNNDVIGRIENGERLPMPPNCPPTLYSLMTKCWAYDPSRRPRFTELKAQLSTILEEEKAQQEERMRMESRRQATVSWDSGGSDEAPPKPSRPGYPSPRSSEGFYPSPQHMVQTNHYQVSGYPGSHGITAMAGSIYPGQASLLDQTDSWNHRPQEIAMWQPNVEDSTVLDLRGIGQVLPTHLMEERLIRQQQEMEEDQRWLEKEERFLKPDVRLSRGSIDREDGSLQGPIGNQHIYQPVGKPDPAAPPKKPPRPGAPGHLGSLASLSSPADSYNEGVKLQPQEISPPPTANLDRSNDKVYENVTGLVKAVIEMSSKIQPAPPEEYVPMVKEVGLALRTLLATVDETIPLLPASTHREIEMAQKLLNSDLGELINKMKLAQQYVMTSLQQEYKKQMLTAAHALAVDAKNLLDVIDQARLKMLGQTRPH
Follistatin (Homo sapiens), sequence (P19883 whole entry, looked up): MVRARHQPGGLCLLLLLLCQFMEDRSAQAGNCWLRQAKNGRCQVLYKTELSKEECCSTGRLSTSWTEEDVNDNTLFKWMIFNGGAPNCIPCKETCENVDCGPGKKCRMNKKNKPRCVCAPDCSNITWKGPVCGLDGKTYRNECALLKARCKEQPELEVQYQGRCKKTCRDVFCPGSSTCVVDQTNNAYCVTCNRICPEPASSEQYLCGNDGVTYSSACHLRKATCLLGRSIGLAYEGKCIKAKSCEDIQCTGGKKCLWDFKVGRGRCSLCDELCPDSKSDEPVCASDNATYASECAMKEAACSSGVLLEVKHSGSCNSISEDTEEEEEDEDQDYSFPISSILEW

Turning to `Cc1ccc(S[C@]2(C(=O)O)CC(=O)N(Cc3cc(C(F)(F)F)cc(C(F)(F)F)c3)[C@@H]2c2ccc(CO)cc2I)cc1`, the composite z-score was -0.339 in assay [1]; -0.664 in [2]; 0.0035 in assay [3]; -1.56 in assay [4]; -0.251 in [5]; -0.325 in assay [6]. In addition, the composite z-score in assay [8] was -0.89; in assay [9], -1.09; in assay [11] it was 0.176; in assay [16], -0.718; in [17], -0.106; in assay [18], -1.1. The values for the composite z-score in assay [19] and in [20] were -0.3 and 0.42, respectively. Further, the z-score in [7] was -0.603; in [10], -1.3 (inactive); in [12], -2.71 (inactive); in [13], 0.519 (inactive); in [14], 0.261 (inactive); in assay [15], 0.859 (inactive).
As to `[N-]=[N+]=NCc1ccccc1C[C@@]1(C(=O)O)N=C(c2ccc(OCCCO)cc2)O[C@@H]1c1ccccc1N=[N+]=[N-]`, the composite z-score in assay [1] was 1.36; in [2], 1.22; in [3], 0.581; in [4] it was 1.02; in assay [5], 0.622; in assay [6], -0.316. Moreover, the composite z-score in assay [8] was 0.42; in assay [9], 0.415; in assay [11], -0.0964; in assay [16] it was 0.312; in assay [17], 0.0073; in [18] it was 0.0819. Besides, the results for the composite z-score in [19] and in assay [20] were 0.0245 and -0.165, respectively. The z-score in assay [7] was 0.376; in [10], -8.1 (active); in assay [12] it was -2.2 (inactive); in assay [13], -0.439 (inactive); in [14], 0.488 (inactive); in [15] it was 0.142 (inactive).
Turning to `Cc1ccc(S(=O)(=O)N2[C@@H](c3ccccc3)C(C(=O)O)=CC[C@H]2c2ccccc2)cc1`, the composite z-score was -0.247 in assay [1]; 0.699 in assay [2]; 0.431 in assay [3]; 0.175 in assay [4]; -0.12 in assay [5]; -0.158 in [6]. Besides, the composite z-score stood at 0.0236 in [8]; 0.33 in [9]; 0.105 in [11]; 0.263 in assay [16]; 0.0631 in assay [17]; 0.195 in assay [18]. In addition, the results for the composite z-score in [19] and in assay [20] were -0.0024 and -0.497, respectively. Further, the z-score was -1.38 in assay [7]; 0.838 (inactive) in [10]; -0.498 (inactive) in [12]; 0.0815 (inactive) in assay [13]; 0.0707 (inactive) in assay [14]; -0.303 (inactive) in assay [15].
As for `CC[C@@H]1C=C(C(=O)O)[C@H](c2ccccc2)N1S(=O)(=O)c1ccc([N+](=O)[O-])cc1`, the composite z-score was 1.34 in [1]; 1.24 in assay [2]; 0.783 in [3]; -0.368 in assay [4]; 0.221 in assay [5]; -0.715 in assay [6]. Also, the composite z-score in assay [8] is -0.177; in [9], 1.01; in assay [11] it was -0.0781; in assay [16] it was 0.698; in assay [17], -0.128; in assay [18], 0.802. In addition, the composite z-score in assay [19] was 0.717; in assay [20], -0.335. Also, the z-score in [7] is -0.506; in assay [10], 0.631 (inactive); in [12] it was -0.979 (inactive); in assay [13], -0.667 (inactive); in assay [14], -0.873 (inactive); in assay [15], 0.403 (inactive).
Consider `O=C1OCC=C[C@H]2OC34C=CCN(Cc5ccccc5)C(=O)[C@H]3N(CCO)C(=O)[C@@H]4[C@@H]12` (stereo not given in full), for which the composite z-score in assay [1] was -0.29; in [2], -0.766; in [3] it was -0.248; in assay [4], -1.04; in assay [5] it was -0.0764; in assay [6], -1.24. The composite z-score in assay [8] is 0.0323; in [9] it was -0.0943; in [11], -0.744; in assay [16], -1.09; in assay [17], -0.307; in assay [18] it was -2.02. In addition, the figures for the composite z-score in assay [19] and in [20] were -0.768 and -0.722, respectively. In addition, the z-score was -0.0233 in assay [7]; -3.69 (inactive) in assay [10]; 0.154 (inactive) in assay [12]; -0.992 (inactive) in [13]; -1.31 (inactive) in assay [14]; -0.773 (inactive) in assay [15].
